Measurements from PubChem BioAssay AID652042 (Broad Institute, 2013).
Out of some 1,100 compounds screened, about 350 (32%) were called active. Not all results are given here. Potency and affinity values are given separately. Values without a mark were called inactive. No rule for the calls is given here.

Assay: CEM21 lymphoblast cell cytotoxicity, dose response, cytotoxicity control for viral fusion inhibitor project, CellTiter-Glo luminescence, cherry-picked (AID 652042)
Conditions: CEM21 cells viability, CellTiter-Glo ATP luminescence, 24 h; series mostly up to 35 µM; activity change, negative = cytotoxicity: at the top concentration

Row | SMILES | activity change, negative = cytotoxicity
1 | CC1(C)C2CCC1(C)C(OCCNCCOC(=O)Nc1ccccc1)C2 (centres undefined) | -25.1%
2 | CCN1C(=O)[C@H]2[C@@H](c3ccc(C)cc3)N3C(=O)N(c4cccc(Br)c4)C(=O)[C@@]3(CC)[C@H]2C1=O | -6.07%
3 | CCN1C(=O)[C@H]2[C@@H](c3ccc(C)cc3)N3C(=O)N(c4cccc(Br)c4)C(=O)[C@@]3(CC(C)C)[C@H]2C1=O | 1.19% [at 16 µM]
4 | C[C@H](CO)N1C[C@H](C)[C@H](CN(C)S(=O)(=O)c2cccs2)Oc2ccc(NC(=O)Cc3cn(C)c4ccccc34)cc2CC1=O | -4.75%
5 | CCC(C)(C)NC(=O)C(NS(=O)(=O)c1cccs1)c1ccccc1 (centres undefined) | 4.01%
6 | CC(C)OCCCNc1ncnc2c1[nH]c1ccccc12 | -23.4%
7 | CCOC(=O)/C=C1\Nc2ccccc2SC1=O | -1.22%
8 | CCCCCn1c(C(C)NC(=O)CCC)nc2ccccc21 (centres undefined) | 1.39%
9 | Cn1c(=O)n(-c2cccc(Cl)c2)c(=O)c2c3c(sc21)COC(C)(C)C3 | -1.94%
10 | C=CCN([C@@H](CC(C)C)C(=O)OC)S(=O)(=O)N(CC=C)[C@@H](CC(C)C)C(=O)OC | -22.3%
11 | CN1CCc2ccccc2Cc2[nH]c3ccccc3c2CC1 | 2.03%
12 | Cc1sc2ncnc(N3CCN(S(=O)(=O)c4ccc(Br)cc4)CC3)c2c1C | -26.4%
13 | CCc1cccc(NC(=O)C2CCN(S(=O)(=O)c3ccc4c(c3)CC(C)N4C(C)=O)CC2)c1 (centres undefined) | -22%
14 | Cc1ccc2nc(NC(=O)CCCC(=O)O)sc2c1 | 1.57%
15 | Cc1cccc(NC(=O)C2CCN(S(=O)(=O)c3ccc4c(c3)OCCCO4)CC2)n1 | -10.3%
16 | Cc1ccc(Cn2nnnc2CN2CCC(c3nc4ccc(Cl)cc4[nH]3)CC2)cc1 | -15.9%
17 | COc1ccc(CN2CCC(C)(Oc3ccc4c(c3)OCO4)C2)c2ccccc12 (centres undefined) | -16.4%
18 | CCN(C[C@H]1N[C@@](CC)(C(=O)OC)[C@H]2C(=O)N(Cc3ccccc3)C(=O)[C@@H]12)C(=O)Nc1ccc(OC)cc1 | 2%
19 | COC(=O)[C@@]1(C)[C@H]2C(=O)N(Cc3ccccc3)C(=O)[C@H]2[C@H]2CN=C(SCc3ccc(Cl)cc3)N21 | -14.2%
20 | CCN1C(=O)[C@H]2[C@@H](c3ccc(C)cc3)N3C(=O)N(c4cccc(Cl)c4)C(=O)[C@@]3(CC)[C@H]2C1=O | 4.5%
21 | CS(=O)(=O)N(Cc1ccc(Cl)cc1)c1ccc(C(=O)NCCSc2ccccn2)cc1 | -17.6%
22 | CC(=O)c1c(C)[nH]c(C(=O)OCCCCN2C(=O)c3ccccc3C2=O)c1C | -19.4%
23 | CCC(=O)Nc1ccc2c(c1)C(=O)N(C)C[C@@H](OC)[C@H](C)CN(C(=O)CC)[C@@H](C)CO2 | -0.847%
24 | COCC(=O)N1C[C@@H](C)[C@H](OC)CN(C)C(=O)c2ccc(NC(=O)c3ccc(OC)cc3)cc2OC[C@@H]1C | -0.433%
25 | CO[C@H]1CN(C)C(=O)c2ccc(NC(=O)C3CC3)cc2OC[C@@H](C)N(C(C)=O)C[C@@H]1C | 0.552%
26 | CCCC(=O)Nc1ccc2c(c1)OC[C@H](C)N(C(=O)CN(C)C)C[C@@H](C)[C@H](OC)CN(C)C2=O | 1.57%
27 | CO[C@H]1CN(C)C(=O)c2cc(NC(=O)C3CCOCC3)ccc2OC[C@H](C)N(Cc2nccs2)C[C@H]1C | -7.3%

Row | SMILES | activity change, negative = cytotoxicity
28 | CO[C@H]1CN(C)C(=O)c2ccc(NC(=O)Nc3cccc(F)c3)cc2OC[C@@H](C)N(C(C)=O)C[C@H]1C | 3.06%
29 | CCN(CC)S(=O)(=O)c1ccc(N2CCCC2)c(NC(=O)Cc2cc(OC)c(OC)c(OC)c2)c1 | -0.756%
30 | O=C(c1cccc(S(=O)(=O)N2CCN(c3ccccc3)CC2)c1)N1CCCC(C(F)(F)F)C1 (centres undefined) | -13.9%
31 | O=C1CCCCC1Sc1nnc(-c2ccc3c(c2)OCO3)o1 (centres undefined) | -4.91%
32 | O=C(CN1C(=O)c2ccccc2S1(=O)=O)c1ccc2c(c1)OCCO2 | -3.96%
33 | Cc1ccccc1S(=O)(=O)NC(=O)C1(C)CCN1C(=O)CCc1ccc(Cl)cc1Cl (centres undefined) | -0.499%
34 | COc1ccc([C@@H]2[C@@H]3C(=O)N(C(C)(C)C)C(=O)[C@@H]3[C@]3(CC(C)C)C(=O)N(c4cccc(F)c4)C(=O)N23)cc1 | -0.051%
35 | COc1ccc(-c2cc(C(=O)NNC(=S)NC(=O)c3c(-c4ccccc4)noc3C)[nH]n2)cc1 | -18.7%
36 | Cc1onc(-c2ccccc2)c1C(=O)Nc1ccc(Br)cc1Cl | -6.29%
37 | CC1(Cc2ccc(Cl)cc2)C(=O)Nc2ccc(S(=O)(=O)NC3CCCCC3)cc21 (centres undefined) | -16.2%
38 | O=C(Nc1cccn(Cc2c(Cl)cccc2Cl)c1=O)c1ccc(Cl)cc1 | -22.3%
39 | CCCCOc1ccc(S(=O)(=O)Nc2cccnc2)cc1 | -6.62%
40 | CCCNC(=O)C[C@@H]1C[C@H]2c3cc(NC(=O)Cc4ccncc4)ccc3O[C@H]2[C@H](CO)O1 | 0.915%
41 | COc1ccccc1S(=O)(=O)N[C@H]1CC[C@H](CC(=O)N2CCN(C)CC2)O[C@H]1CO | -2.4%
42 | CC1CCN(S(=O)(=O)c2cc(C(=O)N3CCN(c4ccccc4)CC3)ccc2Br)CC1 | -29.4%
43 | Cc1ccc(C2CC(=O)c3cnc(N4CCc5ccccc5C4)nc3C2)cc1 (centres undefined) | 0.412%
44 | O=C(Cc1ccncc1)N[C@H]1CC[C@@H](CCn2cc(-c3ccccc3F)nn2)O[C@@H]1CO | 1.85%
45 | CN(C)Cc1cn(CC[C@@H]2CC[C@H](N)[C@H](CO)O2)nn1 | -1.13%
46 | CC[C@@]12C(=O)N(c3ccccc3)C(=O)N1[C@H](c1cccc(C)c1)[C@@H]1C(=O)N(Cc3ccccc3)C(=O)[C@@H]12 | -8.41%
47 | CC(C)(C)n1nnnc1C(c1cccs1)N(Cc1cccnc1)Cc1ccco1 (centres undefined) | -11.5%
48 | CC(C)(C)NC(=O)C(c1ccccc1)N(Cc1cccs1)C(=O)c1csnn1 (centres undefined) | 3.62%
49 | COc1ccc(N2C(=O)N3[C@H](c4ccc(Cl)cc4)[C@@H]4C(=O)N(C5CCCCC5)C(=O)[C@@H]4[C@]3(C)C2=O)cc1 | -13.4%
50 | CCn1ncc(C2=NOC(C(=O)Nc3ccc(C)cc3)C2)c1C (centres undefined) | 3.78%
51 | c1csc(-c2csc3ncnc(NCCCN4CCOCC4)c23)c1 | -3.21%
52 | O=C(C[C@@H]1C[C@@H]2c3cc(NC(=O)C4CCC4)ccc3O[C@@H]2[C@@H](CO)O1)NCC(F)(F)F | 1.57%
53 | CCNC(=O)C[C@H]1CC[C@@H]2[C@@H](COc3ccc(NC(=O)Cc4cccs4)cc3C(=O)N2C)O1 | -2.64%
54 | CS(=O)(=O)N1CCc2cc(-c3csc(NC(=O)Cc4cccs4)n3)ccc21 | -6.69% [at 16 µM]
